{
  "source": "PubChem BioAssay AID463173",
  "about": "(ICCB-Longwood Screening Facility, Harvard Medical School, 2010)",
  "note": "Hit rate of the full screen: of about 52,000 compounds, about 4,300 (8.3%) were called active. No stated cut-off is given here; in the data, active means survival mostly below about 52% (no sharp cut-off); inactive means mostly above about 56%. Shown is part of a subset that was picked to be rich in actives.",
  "data": [
    {"tested_on": "DeltatarO mutant", "assay": "growth inhibition of S. aureus wild type versus tarO mutant, primary screen, teichoic acid synthesis inhibitors, RN4220, OD600 (AID 463173)", "settings": "OD600, 18 h, active compounds read low, screened at 18.75 µg/mL (by protocol)", "values": [
      {"smiles": "CCOc1ccc(CCNC(=O)Cn2nnc(-c3ccc(OC)c(OC)c3)n2)cc1OCC", "survival": "65% (inactive)"},
      {"smiles": "CCOc1ccc(NC(=O)Cn2c(=O)n(CC(=O)NCCc3ccccc3)c(=O)c3sccc32)cc1", "survival": "71% (inactive)"},
      {"smiles": "Cc1ccccc1OCCn1c(CCNC(=O)C2CCCCC2)nc2ccccc21", "survival": "77% (inactive)"},
      {"smiles": "COc1cccc(NC(=O)Cn2c(=O)n(-c3cccc(OC)c3)c(=O)c3c4c(sc32)CCCC4)c1", "survival": "107% (inactive)"},
      {"smiles": "CC(C)(C)C(=O)C1C2C3COC(O3)C(=O)C2C2C=Cc3ccccc3N21", "note": "(stereo not drawn)", "survival": "124% (inactive)"},
      {"smiles": "Cc1ccc(NC(=O)/C(C#N)=C/c2cn(CC(=O)NCc3ccco3)c3ccccc23)cc1Cl", "survival": "64% (inactive)"},
      {"smiles": "Cc1ccc(NC(=O)c2c(C)nn(-c3ccccc3)c2-n2cccc2)c(Cl)c1", "survival": "79% (inactive)"},
      {"smiles": "O=C(NC1CCCC1)c1ccc(CSc2nc3ccncc3n2Cc2cccc(F)c2)cc1", "survival": "60% (inactive)"},
      {"smiles": "COc1ccc(-c2noc(CN(C(=O)C(C)Oc3ccc(C)cc3)C(C)C)n2)cc1", "note": "(stereo not drawn)", "survival": "63% (inactive)"},
      {"smiles": "O=C(Nc1nnc(S(=O)(=O)N2CCOCC2)s1)c1cccc(Br)c1", "survival": "42% (active)"},
      {"smiles": "Cc1cccn2c(=O)c3cc(C(=O)NCc4ccccc4Cl)sc3nc12", "survival": "62% (inactive)"},
      {"smiles": "CCN(C(=O)c1cn(-c2ccc(OC)cc2)c(=O)c2ccccc12)c1cccc(Cl)c1", "survival": "103% (inactive)"},
      {"smiles": "COc1ccc(-c2nc3cc(NC(=O)c4cc5ccccc5o4)ccc3o2)cc1", "survival": "62% (inactive)"},
      {"smiles": "COc1ccc(OC)c2sc(N3CCN(C(=O)c4ccco4)CC3)nc12", "survival": "87% (inactive)"},
      {"smiles": "COc1ccc(N(C)C(=O)c2cn(C3CCCCC3)c(=O)c3c2c2ccccc2n3C)cc1", "survival": "67% (inactive)"},
      {"smiles": "CCCn1c2ccccc2c2cnn(CC(=O)NC(CCSC)C(=O)OC)c(=O)c21", "note": "(stereo not drawn)", "survival": "124% (inactive)"},
      {"smiles": "COC(=O)c1cc2sccc2n1Cc1ccc(F)cc1Cl", "survival": "65% (inactive)"},
      {"smiles": "Cc1nc2ccn(Cc3cccs3)c(=O)c2cc1C(=O)NCc1ccc(Br)cc1", "survival": "70% (inactive)"},
      {"smiles": "CCOC(=O)c1ccc(Nc2c(-c3cccc(O)c3)nc3nc[nH]n23)cc1", "survival": "46% (active)"},
      {"smiles": "Cc1ccc(NC(=O)c2ccc(-c3cccc(Cl)c3C)o2)cc1", "survival": "1% (active)"},
      {"smiles": "COc1ccc(CCNC(=O)C2COc3ccccc3C2)cc1OC", "note": "(stereo not drawn)", "survival": "75% (inactive)"},
      {"smiles": "COc1ccc(NC(=O)C2CCCN(S(=O)(=O)c3ccc4[nH]c(=O)ccc4c3)C2)cc1Cl", "note": "(stereo not drawn)", "survival": "82% (inactive)"},
      {"smiles": "Cc1ccc(Nc2nc(C(=O)N3CCC(C)CC3)cs2)cc1", "survival": "91% (inactive)"},
      {"smiles": "Cc1[nH]c(=O)[nH]c(=O)c1NC(=O)c1ccccc1", "survival": "88% (inactive)"},
      {"smiles": "COC(=O)c1c(NC(=O)/C=C/c2ccc(OC)cc2)sc2c1CCC2", "survival": "102% (inactive)"},
      {"smiles": "COc1ccc(-c2oc3ncn4nc(COc5ccccc5C)nc4c3c2-c2ccc(OC)cc2)cc1", "survival": "79% (inactive)"},
      {"smiles": "O=C(NC1CCCCCC1)C1CCN(C(=O)N2CCOc3ccccc32)CC1", "survival": "76% (inactive)"},
      {"smiles": "COc1ccc(-c2noc(-c3ccc(NCc4ccco4)c([N+](=O)[O-])c3)n2)cc1OC", "survival": "43% (active)"},
      {"smiles": "N#Cc1ccccc1NC(=O)CSC1=NCCS1", "survival": "99% (inactive)"},
      {"smiles": "CCOC(=O)c1cc2c(=O)n3ccccc3nc2n(CC(C)C)c1=NC(=O)c1cc2ccccc2o1", "survival": "59% (inactive)"},
      {"smiles": "Cc1cccc(C(=O)N(Cc2ccco2)Cc2ccccc2F)c1", "survival": "102% (inactive)"},
      {"smiles": "CCOC(=O)c1ccc(NC2SC(=O)N(Cc3cccc(C(=O)O)c3)C2=O)cc1", "note": "(stereo not drawn)", "survival": "60% (inactive)"},
      {"smiles": "Cc1ccc(CNC(=O)c2c(-c3ccccc3F)noc2C)o1", "survival": "89% (inactive)"},
      {"smiles": "CCc1ccc(NC(=O)CSc2nc3ncccc3[nH]2)cc1", "survival": "86% (inactive)"},
      {"smiles": "COc1ccc(S(=O)(=O)N2CCCN(CC(=O)Nc3ccc(OC)cc3OC)CC2)cc1", "survival": "72% (inactive)"},
      {"smiles": "COc1c(Cl)cc(Cl)cc1C(=O)Nc1cccc(-c2nc3ccccc3o2)c1C", "survival": "109% (inactive)"},
      {"smiles": "COc1ccc(N2CCN(C(=O)CCn3nc(C)c(S(=O)(=O)N4CCCC4)c3C)CC2)cc1", "survival": "73% (inactive)"},
      {"smiles": "CCOC(=O)c1cccc(NC(=O)CCS(=O)(=O)c2ccc3c(c2)CC(=O)N3C)c1", "survival": "102% (inactive)"},
      {"smiles": "COc1ccccc1CNC(=O)CCNS(=O)(=O)c1ccc2c(c1)CCCC(=O)N2", "survival": "60% (inactive)"},
      {"smiles": "Cc1cc(=O)n2c(C(=O)Nc3ccc(C)c(Cl)c3)c(C(=O)Nc3ccccc3)sc2n1", "survival": "56% (active)"},
      {"smiles": "CCc1ccc(NC(=O)C(=O)NCC(c2cccnc2)N2CCN(Cc3ccccc3)CC2)cc1", "note": "(stereo not drawn)", "survival": "75% (inactive)"},
      {"smiles": "Cc1[nH]c2ccccc2c1C1(O)C(=O)Nc2ccc(Cl)cc21", "note": "(stereo not drawn)", "survival": "66% (inactive)"},
      {"smiles": "Cc1ccc(NC(=O)NCCOCCn2c(=O)oc3ccccc32)c(C)c1", "survival": "70% (inactive)"},
      {"smiles": "COc1ccc(CCNC(=O)c2cc(C)nc3c2c(C)nn3-c2ccccc2)cc1OC", "survival": "92% (inactive)"},
      {"smiles": "CSc1ncc(C(=O)N2CCN(c3cccc(Cl)c3)CC2)c(C)n1", "survival": "0% (active)"},
      {"smiles": "CCCC(=O)Nc1cccc(-c2cn3c(C)csc3n2)c1", "survival": "-5% (active)"},
      {"smiles": "Cc1cc2[nH]c(=O)c(=O)[nH]c2cc1S(=O)(=O)Nc1ccc(OC(F)(F)F)cc1", "survival": "67% (inactive)"},
      {"smiles": "CCOC(=O)N1CCc2c(sc3c2c(=O)n(Cc2ccccc2)c(=O)n3CC(=O)Nc2cccc(CC)c2)C1", "survival": "71% (inactive)"},
      {"smiles": "CCc1ccc(NS(=O)(=O)c2ccc3[nH]cc(C(=O)NC4CCCC4)c(=O)c3c2)cc1", "survival": "8% (active)"},
      {"smiles": "CC(=O)c1ccc(NC(=O)COCc2cc(-c3ccc(F)cc3)on2)cc1", "survival": "102% (inactive)"},
      {"smiles": "COc1cccc(-c2ccc3c(N)c(C(=O)c4ccc(Br)cc4)sc3n2)c1", "survival": "28% (active)"},
      {"smiles": "COc1ccc(NCc2cccn2-c2nnc(N3CCOCC3)s2)c(OC)c1", "survival": "78% (inactive)"},
      {"smiles": "CCOc1ccc(C2c3c(-c4cc(C)ccc4O)n[nH]c3C(=O)N2Cc2cccnc2)cc1OCC", "note": "(stereo not drawn)", "survival": "72% (inactive)"},
      {"smiles": "COc1cc(C)c(Cl)cc1S(=O)(=O)NCCc1c(C)[nH]c2ccccc12", "survival": "37% (active)"},
      {"smiles": "COc1ccc(-n2c(C)nc3c(cnn3-c3ccc(C)c(C)c3)c2=O)cc1Cl", "survival": "118% (inactive)"},
      {"smiles": "COc1ccc(-c2nnc(SCC(=O)Nc3cccc(Cl)c3C)nc2-c2ccc(OC)cc2)cc1", "survival": "89% (inactive)"},
      {"smiles": "CS(=O)(=O)c1oc(-c2ccc(F)cc2)nc1S(=O)(=O)c1ccc(Cl)cc1", "survival": "-5% (active)"},
      {"smiles": "COc1ccc(CNC(=O)CCc2c(C)nn(-c3ccc(N4CCCCC4)nn3)c2C)cc1", "survival": "75% (inactive)"}
    ]}
  ]
}
